MOR-DOR inv ag = mu-delta opioid heterodimer inverse agonism | inhibition, % at 9.3 µM | hit rate 0.21% among 340,000 | AID 504357 | cell-based MOR-DOR heterodimer luminescence | P35372+P41143; in the data active means inhibition above about 22%, passing the limit was not always enough
HTR5A ag ctr = HTR5A agonism, opioid heterodimer counter-screen; activation, % at 9.3 µM; P47898; HTR5A agonist assay, luminescence, cell-based; AID 504692; hit rate 0.61% among 340,000; in the data active means activation mostly above about 9.5%, no sharp cut-off; inactive means mostly below about 7.6%
Target sequence (P47898 whole entry, looked up): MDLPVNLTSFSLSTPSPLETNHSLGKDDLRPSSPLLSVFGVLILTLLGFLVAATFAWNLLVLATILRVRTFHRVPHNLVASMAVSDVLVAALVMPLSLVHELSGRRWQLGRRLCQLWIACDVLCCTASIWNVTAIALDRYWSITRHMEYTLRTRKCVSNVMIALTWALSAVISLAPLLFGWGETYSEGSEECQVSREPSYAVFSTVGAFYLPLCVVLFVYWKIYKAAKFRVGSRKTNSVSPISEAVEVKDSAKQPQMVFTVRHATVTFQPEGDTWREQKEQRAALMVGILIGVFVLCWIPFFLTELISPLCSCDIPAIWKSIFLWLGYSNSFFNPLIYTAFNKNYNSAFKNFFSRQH
OPRM1-OPRD1 ag = OPRM1-OPRD1 heterodimerization agonism. P35372+P41143. cells, luminescence. activation, % at 9.3 µM. hit rate 0.3% among 340,000. AID 504326
MsrA act = activates bovine MsrA enzyme; purified bovine MsrA, absorbance read-out; activation, % at 10.6 µM; hit rate 0.3% among 360,000; in the data active means activation above about 7.5%
HTR5A inv ctr = inverse agonist of human HTR5A in OPRM1-OPRD1 counter-screen; AID 504634; HTR5A cell line, luminescence, inverse agonism; inhibition, % at 9.3 µM; hit rate 0.083% among 340,000; P47898; in the data active means inhibition mostly above about 23%, no sharp cut-off; inactive means mostly below about 18%
MsrA inhibitor = inhibitors of bovine MsrA; AID 651718; hit rate 0.75% among 360,000; purified bovine MsrA, absorbance read-out; inhibition, % at 15.5 µM; in the data active means inhibition above about 4.5%
OPRM1-D1 ag cf = confirmation of human OPRM1-OPRD1 heterodimerization agonists | AID 504904 | activation, % at 9.3 µM | shares compounds with OPRM1-OPRD1 ag | hit rate 45% among 830 | cells, MOR-DOR heterodimerization, luminescence complementation
HTR5A ag counter = counter-screen for OPRM1-OPRD1 agonists: human HTR5A agonism; shares compounds with OPRM1-OPRD1 ag; HTR5A agonist counterscreen, cell luminescence; activation, % at 9.3 µM; hit rate 8% among 830; in the data active means activation above about 17%
Large screens that a line does not name were inactive (follow-up assays come after a bar, where shown). Only some compounds are listed: those with a hit (about 1.9% of all), similar ones and a draw of the others. Unless noted, no stated cut-off is given here; in the data, active means activation above about 18%; inactive means the rest.

C[C@H]1Cn2cnc(C(=O)N3CCN(C(=O)OC(C)(C)C)CC3)c2C(=O)N1	none (no result: MOR-DOR inv ag, HTR5A ag ctr, OPRM1-OPRD1 ag, MsrA act, HTR5A inv ctr)
CSC(=Nc1ccccc1)N=C(SCc1ccccc1)N(C)C	OPRM1-OPRD1 ag 76 | OPRM1-D1 ag cf 38 | HTR5A ag counter inactive
O=C(CCc1c[nH]c2ccccc12)Nc1ccc(Nc2ccccc2)cc1	none (no result: MOR-DOR inv ag, HTR5A ag ctr, OPRM1-OPRD1 ag, MsrA act, HTR5A inv ctr)
COc1ccc(C(CNC(=O)c2ccc(S(=O)(=O)N(C)C)cc2)N(C)C)cc1 (stereo not given)	OPRM1-OPRD1 ag 95 | OPRM1-D1 ag cf 105 | HTR5A ag counter inactive
CCOc1ccc(C2C(C#N)=C(N)N(c3sc4c(c3C#N)CCCC4)C3=C2C(=O)CCC3)cc1 (stereo not given)	OPRM1-OPRD1 ag 79 | OPRM1-D1 ag cf inactive | HTR5A ag counter inactive
COc1ccc(NC(=O)c2sc3nc(N4CCOCC4)c4c(c3c2N)CC(C)(C)OC4)c(OC)c1	none
CCOC(=O)C1(CCOc2ccccc2)CCN(Cc2cccc(OC)c2)CC1	OPRM1-OPRD1 ag 19 | OPRM1-D1 ag cf inactive | HTR5A ag counter 93
O=C(C[n+]1cnn(CC(=O)c2ccc(Cl)cc2Cl)c1)c1ccc([N+](=O)[O-])cc1	OPRM1-OPRD1 ag 54 | OPRM1-D1 ag cf inactive | HTR5A ag counter inactive
CCOC(=O)c1sc2nc(SCC(=O)NCc3ccco3)n(Cc3ccccc3)c(=O)c2c1C	OPRM1-OPRD1 ag 150 | OPRM1-D1 ag cf inactive | HTR5A ag counter inactive
CCOC(=O)C1(CC2CCCCO2)CCN(Cc2ccc(OC)cc2F)CC1 (stereo not given)	OPRM1-OPRD1 ag 48 | OPRM1-D1 ag cf 59 | HTR5A ag counter inactive
COC(=O)c1cc2c(c3c4cc(C)ccc4n(S(=O)(=O)c4ccc(OC)cc4)c13)C(=O)N(C)C2	none (no result: MOR-DOR inv ag, HTR5A ag ctr, OPRM1-OPRD1 ag, MsrA act, HTR5A inv ctr)
COc1ccc(C2CC(c3ccc4ccccc4c3OC(C)=O)=NN2C(C)=O)cc1 (stereo not given)	OPRM1-OPRD1 ag 129 | OPRM1-D1 ag cf 21 | HTR5A ag counter inactive
CCCCNc1cccc2c1S(=O)(=O)N[C@H](C)CO2	none (no result: MOR-DOR inv ag, HTR5A ag ctr, OPRM1-OPRD1 ag, MsrA act, HTR5A inv ctr)
CCOC(=O)C1=C(CN2CC(C)CC(C)C2)NC(=O)NC1c1ccc2c(c1)OCO2 (stereo not given)	OPRM1-OPRD1 ag 26 | OPRM1-D1 ag cf 24 | HTR5A ag counter inactive
OCC1(CCc2ccccc2)CCN(Cc2cc(F)ccc2-n2cccn2)CC1	OPRM1-OPRD1 ag 78 | OPRM1-D1 ag cf 92 | HTR5A ag counter inactive
Cc1ccc2nc(-c3cccc(Cl)c3)c(Cc3ccccc3C(F)(F)F)n2c1	none (no result: MOR-DOR inv ag, HTR5A ag ctr, OPRM1-OPRD1 ag, MsrA act, HTR5A inv ctr)
COc1ccc(C(=O)N/C(=C/c2cccs2)C(=O)NN)cc1OC	none
O=C(N[C@H](C(=O)N1CCC[C@H]1C(=O)NC1CCCC1)C1CCCCC1)c1nccs1	none (no result: MOR-DOR inv ag, HTR5A ag ctr, OPRM1-OPRD1 ag, MsrA act, HTR5A inv ctr)
CC1CCN(CC(=O)N2CCCc3c2c(=O)oc2ccc(OCc4ccccc4)cc32)CC1	HTR5A ag ctr 13, OPRM1-OPRD1 ag 27 | OPRM1-D1 ag cf 32 | HTR5A ag counter inactive
Cc1noc(C)c1S(=O)(=O)N1CCCc2nc(-c3ccc(Br)cc3)ccc21	none (no result: MOR-DOR inv ag, HTR5A ag ctr, OPRM1-OPRD1 ag, MsrA act, HTR5A inv ctr)
CC(=O)Nc1ccc(NC(=O)Nc2ccc3c(c2)N(C)C(=O)CS3)cc1	OPRM1-OPRD1 ag 21 | OPRM1-D1 ag cf inactive | HTR5A ag counter inactive
COc1ccccc1OCC(=O)Nc1ccc(Cl)cc1	none
Cc1ccc(S(=O)(=O)Nc2cccc(C(=O)NCC(c3ccccc3)N(C)C)c2)cc1F (stereo not given)	OPRM1-OPRD1 ag 51 | OPRM1-D1 ag cf inactive | HTR5A ag counter inactive
O=Cc1cscc1[B-](F)(F)F	none (no result: MOR-DOR inv ag, HTR5A ag ctr, OPRM1-OPRD1 ag, MsrA act, HTR5A inv ctr)
S=C1NC[C@H](Cc2ccccc2)N1CC1CCN(CCCC2CCCCC2)CC1	none (no result: MOR-DOR inv ag, HTR5A ag ctr, OPRM1-OPRD1 ag, MsrA act, HTR5A inv ctr)
CN1C(=O)CSc2ccc(NC(=O)N3CCN(c4ccccn4)CC3)cc21	OPRM1-OPRD1 ag 36 | OPRM1-D1 ag cf 26 | HTR5A ag counter inactive
CC(=O)Nc1ccc(CN2CCCC(CO)(Cc3ccccc3C)C2)cc1 (stereo not given)	OPRM1-OPRD1 ag 49 | OPRM1-D1 ag cf inactive | HTR5A ag counter inactive
C[C@@H]1CN([C@H](C)CO)C(=O)CCCn2cc(nn2)CO[C@H]1CN(C)S(=O)(=O)c1ccc(Cl)cc1	none (no result: MOR-DOR inv ag, HTR5A ag ctr, OPRM1-OPRD1 ag, MsrA act, HTR5A inv ctr)
O=C(C(=O)N1CCN(C(=O)c2cccs2)CC1)c1cccc(C(F)(F)F)c1	none (no result: MOR-DOR inv ag, HTR5A ag ctr, OPRM1-OPRD1 ag, MsrA act, HTR5A inv ctr)
CN(C)S(=O)(=O)n1cc(/C=C(\NC(=O)c2ccccc2F)C(=O)NCCN2CCOCC2)c2ccccc21	none (no result: MOR-DOR inv ag, HTR5A ag ctr, OPRM1-OPRD1 ag, HTR5A inv ctr)
CCOc1ccc(/C=N/NC(=O)CC(=O)Nc2ccc(Cl)c(Cl)c2)cc1	OPRM1-OPRD1 ag 21 | OPRM1-D1 ag cf inactive | HTR5A ag counter inactive
O=C(NCc1ccc(F)cc1)c1noc2c1CCCC2	none (no result: MsrA inhibitor)
Cc1ccc(NC(=O)Nc2cc(Cl)ccc2C2COC(=O)C2=N)cc1 (stereo not given)	OPRM1-OPRD1 ag 23 | OPRM1-D1 ag cf inactive | HTR5A ag counter 39
CCCCCCCCN1C(=O)[C@@H](CC(=O)N2CCN(C(=O)c3ccco3)CC2)C[C@@]2(C(=O)OC)C1=C[C@H](C1CCCC1)O[C@@H]2C	none (no result: MOR-DOR inv ag, HTR5A ag ctr, OPRM1-OPRD1 ag, MsrA act, HTR5A inv ctr)
COC(=O)C1=C(C)NC(=S)NC1c1cccc(OC)c1 (stereo not given)	none (no result: MOR-DOR inv ag, HTR5A ag ctr, OPRM1-OPRD1 ag, MsrA act, HTR5A inv ctr)
O=C(c1cc2c(s1)CCCC2)N1CCN(Cc2ccc3c(c2)OCO3)CC1	none
CNC[C@H](CC1CCCCC1)NC[C@H](Cc1ccccc1)NCCC12CC3CC(CC(C3)C1)C2	OPRM1-OPRD1 ag 95 | OPRM1-D1 ag cf 164 | HTR5A ag counter 39
CCOC(=O)C1(CCOc2ccccc2)CCN(Cc2cc(OC)ccc2OC)CC1	OPRM1-OPRD1 ag 53 | OPRM1-D1 ag cf inactive | HTR5A ag counter 17
COc1ccc(Cc2c(C3CCCCC3)nc3ccc(C)cn23)c(C)c1	none (no result: MOR-DOR inv ag, HTR5A ag ctr, OPRM1-OPRD1 ag, MsrA act, HTR5A inv ctr)
COc1ccc(-n2cc(CN(C)C(C)c3ccncn3)c(-c3cccc(F)c3)n2)cc1 (stereo not given)	none
O=C(Oc1ccc2c(c1)OCO2)c1cc2c(s1)CCC2	OPRM1-OPRD1 ag 22 | OPRM1-D1 ag cf inactive | HTR5A ag counter inactive
COc1ccc(NC(=O)CN(C)C(=O)c2cccc(NS(=O)(=O)c3ccc(Br)cc3)c2)cc1	none
COc1ccc2c(c1)C=C(CN1CCC(CO)(CCc3ccccc3)CC1)CO2	OPRM1-OPRD1 ag 36 | OPRM1-D1 ag cf 54 | HTR5A ag counter inactive
C#CCn1cc(/C=N/Nc2nc3ccccc3[nH]2)c2ccccc21	OPRM1-OPRD1 ag 33 | OPRM1-D1 ag cf inactive | HTR5A ag counter inactive
Cc1ccc2c(c1C)-c1c(ccc(C)c1C)C(=O)C2=O	OPRM1-OPRD1 ag 21 | OPRM1-D1 ag cf 21 | HTR5A ag counter inactive
CC(/C=N/NC(=O)CN1CCN(Cc2ccc(Cl)cc2)CC1)=C\c1ccco1	none
CCCCCCCCCCCCCCCC[N+](C)(C)CCN(Cc1ccc(OC)cc1)c1ncccn1	OPRM1-OPRD1 ag 29 (no result: MsrA inhibitor) | OPRM1-D1 ag cf 35 | HTR5A ag counter inactive

Bioassay records from PubChem.
